Measured values: the OligoGym collection

Molecular target: MED31
Assay: pooled miR-30 sensor sort-seq; sequence = guide strand
Details: shRNA
Note: reference of the scale not given here.

Row | Sequence | sensor-assay potency score (higher = more potent)
1 | TTGCACAAATTCCAACTCCAAC | -1.8
2 | TTGGAGCAGCTCTAACATGTGT | -0.598
3 | TAAATTTCGCACACTGAGCATT | -1.04
4 | TTGTCTTTGAAGTAACCTCTTT | -0.371
5 | TTTGCTGTTGCTGCTCTGCCAA | -0.936
6 | TTTTTTGTCTTCACTGTACAAA | -0.668

Molecular target: MEI1
Assay: as above
Details: shRNA

Row | Sequence | sensor-assay potency score (higher = more potent)
7 | TAGACTAGCTGCAGGTCTGGGA | -0.257
8 | TGGAACAGGACTACTAAGCTGG | 0.124
9 | TTTTCTGATTGCACTGACCATA | -0.486
10 | TTGCTCTGACACATTCCTGAGC | -0.804
11 | TCTTGCTCTGACACATTCCTGA | 0.143
12 | TTGTGAGCTGTGTCCACTGGGC | -0.159
13 | AAAGGTAACAGACAGAAGCTTG | -0.962
14 | TAGCACTTTCTCCCAGTCCATC | -1.62
15 | ATGGTGAGTATAGACTAGCTGC | -0.611
16 | TTGCGCACTAACGACACGCCGG | -1.01
17 | TTCTCTGAATCTCTACTGGAGG | -0.666

Molecular target: MEN1
Assay: as above
Details: shRNA

Row | Sequence | sensor-assay potency score (higher = more potent)
18 | TAGAGGGACAGGTCGACGGCGC | -0.785
19 | TTGTAGTCCTGGATGACAGTGG | 0.138
20 | TACTTCAAAGAACTCCTTGTAG | 0.208
21 | TTCAGGTACAGCCAGCTCCGCT | -1.42
22 | TATGACATCGGAGACCTTCTTC | 0.751
23 | TTCTTCACCAGCTCACGGCTGG | -0.0281
24 | TTGTGGTAGAGGGTGAGTGGGT | -0.985
25 | TCATCTGCACTTGCGACTGTGC | -1.27
26 | TTCTTCATCTGCACTTGCGACT | -0.844
27 | TAGTAGGTCTTGGCTGAGGCAA | -1.23
28 | TAGATCTCCTCGTCTTCCCGGC | -0.0589
29 | TTCATCTGCACTTGCGACTGTG | 0.123

Molecular target: MEPCE
Assay: as above
Details: shRNA

Row | Sequence | sensor-assay potency score (higher = more potent)
30 | TGATGTGTCCGCTCCATCCAAG | -1.38
31 | TTGTTGGGGAAGACTGATGTGT | -0.599
32 | TTCAGATGCACCCACTTGGTGA | -1.03
33 | TAGTGTCGGATGTTTTGGCGGG | -0.437
34 | TAACTGAGGCAGCTGGAGGGGC | -0.431
35 | TAAGAGTCTTTCTCTTGCCATA | -1.25
36 | TAGTATTTGCAATAATTCCCAT | -0.782
37 | TTTCGAACGGTGGTGGTCCCTT | -0.585
38 | TTGTGGAACAGGTACACAGGAC | -0.946
39 | TTCTTGTAGATCGTTTCTGTAA | -0.866
40 | TTGGATTCGGTAGTAGTTCTTG | 0.313
